Source: PubChem (National Center for Advancing Translational Sciences (NCATS))
The sample as a whole holds a higher share of hits than the screen did.
BRCT PPI red: inhibitors of human BRCA1 BRCT-phosphoprotein interaction (red fluorophore) | BRCT-phosphopeptide binding, red fluorescence polarization | Potency, µM (series often up to 76.9 µM), for inactives: at the top dose activity change, negative = inhibition, most hits filed as inhibitors | actives 0.03% (n = 75,000); further: on the % scale 0 is the no-effect control and ±100 the full control effect
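Rhodamine-labelled pBACH1 10-mer (100 nM) bound to BRCT domain (100 nM) at pH 7.3; compounds incubated 12 min room temperature, polarization read. Free peptide defines full inhibition; unlabelled decapeptide titrated as control.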
BRCT inh green: BRCA1 BRCT-phosphoprotein interaction inhibition; P38398; BRCA1 BRCT-phosphopeptide binding, green fluorescence polarization; Potency, µM (series often up to 76.9 µM), without a hit: at the top dose activity change, negative = inhibition, hits mostly inhibitors; actives 0.05% (n = 75,000); AID 875;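 further: potency means the concentration at half of the fitted maximal effect; plate controls were peptide without protein for full effect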
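Compounds were incubated for 12 min at room temperature with a complex of 100 nM fluorescein-tagged pBACH1 decapeptide and 250 nM His-tagged BRCT protein. Buffer was phosphate pH 7.3 with EDTA, DTT and Tween 20. Disruption of binding lowers the polarization signal.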
TsaE inh: YjeE (TsaE) inhibition, E. coli; purified YjeE enzyme, qHTS inhibition assay; Potency, µM; actives 0.05% (n = 71,000)
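Fluorescence polarization of a BODIPY Texas Red–ADP probe (2 uM) bound to purified YjeE (10 uM) was read after 15 min room-temperature incubation with compounds. Loss of polarization marks inhibitors; ADP serves as titrated control.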
ALOX15B inhib: 15-hLO-2 (ALOX15B) enzyme inhibition; AID 881; purified 15hLO-2, xylenol orange hydroperoxide absorbance; Potency, µM (doses to about 57.1 µM), without a hit: top-dose activity change, negative = inhibition, actives largely listed as inhibitors; actives 0.56% (n = 110,000); further: potency means the concentration at half of the fitted maximal effect; on the % scale 0 is the no-effect control and ±100 the full control effect; nearly all actives have a fitted effect of over 60% in size
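Purified human 15hLO-2 (50 nM) preincubated 15 min with compound, then 45 uM arachidonic acid for 90 min at RT in 25 mM Hepes pH 7.5, 0.01% Triton X-100. Hydroperoxide detected by Fe-xylenol orange; 573/405 nm absorbance ratio.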
DNA Pol III inh: DNA polymerase III holoenzyme inhibition | reconstituted DNA polymerase III holoenzyme replication, biochemical | Potency, µM (titrated, usually from 57.1 µM), for inactives: top-dose activity change, negative = inhibition | actives 0.25% (n = 71,000); further: potency means the concentration at half of the fitted maximal effect; on the % scale 0 is the no-effect control and ±100 the full control effect
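Reconstituted *E. coli* holoenzyme (0.35 nM Pol III, 1 nM beta, 154 nM SSB, 2 nM primase) was preincubated with compound for 15 min at RT. Synthesis on 1.4 nM ssM13Gori ran 35 min, then was stopped with PicoGreen/EDTA and read as dsDNA fluorescence.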
ALOX15 inhib: inhibitors of human 15-lipoxygenase (ALOX15). P16050. purified 15hLO-1, xylenol orange hydroperoxide absorbance. Potency, µM (highest dose often 57.1 µM), for inactives: top-dose activity change, negative = inhibition, actives largely listed as inhibitors. actives 1.4% (n = 74,000). AID 887; further: potency means the concentration at half of the fitted maximal effect; on the % scale 0 is the no-effect control and ±100 the full control effect; nearly all actives have a fitted effect of over 55% in size
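Compounds were preincubated 15 min at room temperature with 40 nM purified human enzyme (25 mM Hepes pH 7.5, 0.01% Triton X-100); 50 uM arachidonic acid reacted 6 min. Fe-xylenol orange detection, 30 min, absorbance ratio 573/405 nm.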
The depositor's hits bear a star; [ ] = another dose, or the depositor's remark. The call rests on the fitted dose curve; in most records, active means well fitted curve in the direction sought with a large enough effect; inconclusive means small, poorly fitted or top-dose-only effect, or another doubt; inactive means no such curve, though single readings can be large; an effect the other way counts as inactive or inconclusive.

For CNc1nc(-c2ccc(N(C)C)cc2)nc2ccccc12 the results were BRCT PPI red 0%, BRCT inh green 0%, TsaE inh inactive, ALOX15B inhib 36%, DNA Pol III inh -26% and ALOX15 inhib inconclusive.
COCCn1c(=O)c(-c2ccc(OC)cc2)nc2cnc(N3CCOCC3)nc21 was read as BRCT PPI red -1%, BRCT inh green 0%, TsaE inh inactive, ALOX15B inhib -7%, DNA Pol III inh -1% and ALOX15 inhib -6%.
For CCn1c(CSc2nnc(-c3cccnc3)n2-c2ccccc2C)nc2cc(C(=O)O)ccc21 the results were BRCT PPI red 25µM*, BRCT inh green 0%, TsaE inh 79µM*, ALOX15B inhib 5%, DNA Pol III inh -2% and ALOX15 inhib -21%.
`Cn1c(NC(=O)c2ccccc2Br)cc(=O)n(C)c1=O` gave BRCT PPI red inconclusive, BRCT inh green 2.5µM*, TsaE inh inactive, ALOX15B inhib 0%, DNA Pol III inh 3% and ALOX15 inhib 25µM*.
`O=C1CC(c2ccc(O)c(O)c2)Oc2cc(O)cc(O)c21` (stereo not drawn) gave BRCT PPI red 19%, BRCT inh green -1%[3.08 µM], ALOX15B inhib inconclusive and ALOX15 inhib 10µM*.
Screening CCOc1ccc(NC(=O)Nc2cccs2)cc1 returned ALOX15B inhib -15%.
`CN1CCN(c2ncncc2-c2ccoc2)CC1` gave BRCT PPI red -1%, BRCT inh green 1%, TsaE inh inactive, ALOX15B inhib 6%, DNA Pol III inh -7% and ALOX15 inhib 32µM*.
Cc1cccc(NS(=O)(=O)c2cc(C(=O)O)ccc2Cl)c1 was read as BRCT PPI red 0%, BRCT inh green 0% and ALOX15 inhib 1%.
For Cc1cc(N)c2cc(NC(=O)Nc3ccc4nc(C)cc(N)c4c3)ccc2n1 the results were BRCT PPI red 0%[15.4 µM], BRCT inh green 9%[15.4 µM], TsaE inh inactive, ALOX15B inhib 49%[11.4 µM], DNA Pol III inh 4µM* and ALOX15 inhib 127%[11.4 µM].
Screening N[C@@]1(C(=O)O)CCC[C@@H]1C(=O)O returned BRCT PPI red 1%[15.4 µM], BRCT inh green 0%[15.4 µM], TsaE inh inactive, ALOX15B inhib -3%[11.4 µM], DNA Pol III inh -9%[11.4 µM] and ALOX15 inhib 7%[11.4 µM].
For CN(C)c1ccc(-c2cc(-n3ccnc3)ncn2)cc1 the results were BRCT PPI red -1%, BRCT inh green 0%, TsaE inh inactive, ALOX15B inhib -14%, DNA Pol III inh -10% and ALOX15 inhib inconclusive.
`CSc1nc(-c2ccco2)nn1S(=O)(=O)c1ccc(C)cc1` gave BRCT PPI red -2%, BRCT inh green -1%, TsaE inh inactive, DNA Pol III inh -2% and ALOX15 inhib 25µM*.
CCOC(=O)c1nn(-c2ccc(OC)cc2)c(=O)c2c(N)scc12 was read as BRCT PPI red -2%, BRCT inh green -2%, TsaE inh inactive, ALOX15B inhib -17%[11.4 µM], DNA Pol III inh -2% and ALOX15 inhib 7.9µM*.
For O=C(O)C[C@@H](C(=O)O)C1c2ccccc2-c2ccccc21 the results were BRCT PPI red -1%[15.4 µM], BRCT inh green 1%[15.4 µM], TsaE inh inactive, ALOX15B inhib -3%[11.4 µM], DNA Pol III inh 7%[11.4 µM] and ALOX15 inhib 5%[11.4 µM].
Screening O=C(NCc1ccco1)c1ccc2nc3sc4c(c3c(=O)n2c1)CCCC4 returned BRCT PPI red -1%, BRCT inh green -1%, TsaE inh inactive, ALOX15B inhib inconclusive, DNA Pol III inh -10% and ALOX15 inhib 32µM*.
CN1CCc2c(sc3c2C(=O)NC(c2cccs2)N3)C1 (stereo not drawn) was read as BRCT PPI red -3%, BRCT inh green 8%, TsaE inh inactive, ALOX15B inhib 51%, DNA Pol III inh -6% and ALOX15 inhib 3.2µM*.
Screening Cc1cccc(Nc2ccccc2C(=O)O)c1C returned BRCT PPI red -2%, BRCT inh green -1%[3.08 µM], TsaE inh inactive, ALOX15B inhib -20%, DNA Pol III inh 2.5µM* and ALOX15 inhib -6%.
